Assay outcomes from PubChem.
Shown are actives, neighbours in structure and some others; about 9.6% of the full set was active somewhere.
Insulin prom inh: TRM-6 insulin promoter activity inhibition; TRM-6 cells (human fetal islet line), insulin promoter-eGFP reporter, imaging; reporter expression induced with tamoxifen; inhibition, % at 2 µM; 130,000 compounds, 0.9% hits; AID 1273;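 active = inhibition above the mean plus 3 SD, with well images judged a real hit on visual review, cut at about 60% in these data, passing the limit was not always enough; inconclusive = inhibition over the cutoff but images rejected on review; inactive = inhibition not above the cutoff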
Insulin prom up: MIN6 insulin promoter up-regulation. MIN6 insulin promoter-GFP reporter, high-content imaging; active compounds read high. z-score at 5 µM. 190,000 compounds, 0.3% hits;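 active = z-score above 3 at 5 µM with at least 500 cells counted in the well; inconclusive = wells under 500 cells, flagged as cytotoxic or low count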
HCT116 PTEN-null: growth suppressors of cells with PTEN tumor suppressor deletion; HCT116 PTEN-null viability, CellTiter-Glo, 60 h; active compounds read low; viability, % at 10 µM; 140,000 compounds, 1.2% hits;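 active = viability at or below a set limit, 4 SD under the median of all tested compounds, cut at about 3.7% in these data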;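 note: PTEN knockout HCT116 line with beta catenin targeted HCT116 as companion control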
HCT116 bCat-KO: beta-catenin-lacking colon tumor cell growth suppression; AID 818; 140,000 compounds, 1.5% hits; HCT116 beta-catenin knockout viability, CellTiter-Glo, 60 h; active compounds read low; viability, % at 10 µM;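 active = viability at or under a set limit, the compound median less 4 SD, cut at about 6% in these data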
L major viab: reduces viability of Leishmania major promastigotes | resazurin fluorescence viability | inhibition, % at 10 µM | 200,000 compounds, 9% hits | AID 1063; in the data active = inhibition above about 50%;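 note: promastigotes grown with compound for 44 hours at 28 °C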
Autophagy HCS: alters autophagy in cells; MEF GFP-LC3 puncta imaging; test concentration mostly 10 µM; calls only at 10 µM (by protocol); 190,000 compounds, 0.98% hits;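 active = percentage of spot-positive cells more than 3 SD above its plate mean, without a fluorescence outlier flag or 80% toxicity; inconclusive = no clear call, values can overlap the other calls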
Each line names hits and unclear results; the compound was inactive in the other large screens.

CC1(C)COC(/C=C/c2cccc([N+](=O)[O-])c2)=N1	L major viab 98 (no result: Insulin prom up, HCT116 PTEN-null, HCT116 bCat-KO)
S=C(Nc1ccccc1Cl)N(CCCN1CCOCC1)Cc1ccco1	L major viab 85.0
Cc1ccc(CN2CCc3[nH]c(=O)[nH]c(=O)c3C2)cc1	none (no result: HCT116 PTEN-null, HCT116 bCat-KO)
CCCCOc1ccc(-c2nnn(CC(=O)NCCc3c[nH]c4ccccc34)n2)cc1	none
CCc1ccc2c(c1)c1nc(C)sc1n2CC	none (no result: Insulin prom inh)
COc1ccc(OCCCN2CCCCCC2)cc1	L major viab 99
Cc1noc(NS(=O)(=O)c2ccc(NC(=O)CSc3nc4c(cc3C#N)CCCCC4)cc2)c1C	none
O=C(Cn1cnc2cc([N+](=O)[O-])ccc2c1=O)NCCc1ccc(Cl)cc1	L major viab 64.4 (no result: Insulin prom inh, HCT116 PTEN-null, HCT116 bCat-KO)
O=C(NCC1CCCO1)c1ccccc1NC(=O)c1cccc2ccccc12 (configuration not stated)	none
CN=c1scc(-c2ccc(F)cc2)n1/N=C/c1ccc(O)c(O)c1	L major viab 100 (no result: HCT116 PTEN-null, HCT116 bCat-KO)
COc1ccc(C(C(=O)NC2CCCCC2)N(C(=O)c2ccco2)c2ccc(-n3cnnn3)c(C)c2)cc1 (configuration not stated)	Insulin prom inh inconclusive (no result: Insulin prom up, HCT116 PTEN-null, HCT116 bCat-KO)
CN1CCN(CC(=O)N2N=C(c3cccs3)CC2c2ccco2)CC1 (configuration not stated)	none
COc1cccc(-n2nnc3c(=O)n(CC(=O)NC4CCCC4)cnc32)c1	none
COc1cc2c(cc1OC)CN(CCC(=O)c1ccc(Br)cc1)CC2	L major viab 61 (no result: HCT116 PTEN-null, HCT116 bCat-KO)
c1cncc(C(c2nnnn2C2CCCC2)N2CCN(Cc3ccc4c(c3)OCO4)CC2)c1 (configuration not stated)	L major viab 91
O=C1CCC(=O)N1CNc1ccccn1	none
O=[N+]([O-])c1ccc(S(=O)(=O)CC(CN2CCCCC2)N2CCCCC2)cc1 (configuration not stated)	L major viab 101 (no result: Insulin prom inh, HCT116 PTEN-null, HCT116 bCat-KO)
O=C(CN1CCOCC1)N1CCN(c2nnc(-c3ccccc3)c3ccccc23)CC1	none
S=C(NCC1CCCCC1)Nc1ccc(Oc2ccccc2)cc1	L major viab 90
CCOC(=O)c1sc2nc(C)[nH]c(=S)c2c1C	Insulin prom inh 79 (no result: HCT116 PTEN-null, HCT116 bCat-KO)
Cc1ccc(-c2nc(CSc3nc4ccccc4c(=O)n3CCO)cs2)cc1	L major viab 62
Oc1ccc(Br)cc1/C=N/Nc1ncc(-c2ccccc2)cn1	none (no result: Insulin prom inh, HCT116 PTEN-null, HCT116 bCat-KO)
Cc1ccccc1OCC(=O)N/N=C/c1ccc([N+](=O)[O-])o1	L major viab 98 (no result: Insulin prom inh)
CN(C)CC/C=C1/c2ccccc2COc2ccccc21	none (no result: Insulin prom inh, HCT116 PTEN-null, HCT116 bCat-KO, L major viab, Autophagy HCS)
CCOc1ccccc1-n1c(=O)c2ccccc2c2ccccc2c1=O	L major viab 76.8
CC(C)(C)c1cc(NC(=O)CSc2nncs2)n(-c2ccccc2)n1	L major viab 55.0
CCN(CC)c1ccc(C(=O)NC(=S)Nc2cc(S(=O)(=O)N3CCOCC3)ccc2-n2cncn2)cc1	L major viab 68
CC(O)CN(C)CC/C=C1/c2ccccc2CSc2ccccc21 (configuration not stated)	L major viab 98 (no result: Insulin prom inh, Insulin prom up)
CCS(=O)(=O)c1nc2ccccc2n1CC(=O)N1CCCCC1	none (no result: Insulin prom up)
COc1ccc(CN(C)CC(=O)NC(=O)NCc2ccccc2)c(OC)c1	none
COc1cccc(/C=N\NC(=O)C2C(=O)NCC2c2ccccc2)c1O (configuration not stated)	L major viab 95.6
Cc1cccc(N2CCN(Cc3nc(-c4cccc(Oc5ccccc5)c4)oc3C)CC2)n1	Autophagy HCS active (no result: HCT116 PTEN-null, HCT116 bCat-KO)
O=C(CN1CCCCCCC1)NC(=O)NC1CCCCC1	L major viab 58 (no result: HCT116 PTEN-null, HCT116 bCat-KO)
CCc1ccc(C(C)NC(=O)C2(C)CC2(Br)Br)cc1 (configuration not stated)	L major viab 54
O=C(O)/C=C\C(=O)NCc1ccccc1	none (no result: Insulin prom up)
Cc1ccc(NC(=S)N(CCCN2CCOCC2)Cc2ccccn2)cc1	none
CCOc1cc(CNCCc2ccc(S(N)(=O)=O)cc2)ccc1OCC(=O)NC(C)(C)C	none
CN(C)N1C(N)=C(C#N)C(c2cccc3ccccc23)C2=C1CC(c1ccccc1)CC2=O (configuration not stated)	L major viab 95.5
O=C(Cn1nc(C(F)(F)F)c2c1CCC2)Nc1ccccc1C(F)(F)F	none
COc1ccc(N(CC(=O)Nc2ccc(S(=O)(=O)N3CCOCC3)cc2)S(=O)(=O)c2ccccc2)cc1	L major viab 58.2
Cc1cc(C)c(C(=O)/C=C/c2cccc3ccccc23)c(=O)[nH]1	HCT116 PTEN-null 2.3, HCT116 bCat-KO 1.5, L major viab 100 (no result: Insulin prom inh)
COc1ccc(C2=NOC(C(=O)NCc3cccs3)C2)cc1 (configuration not stated)	Autophagy HCS active
COc1ccc(-c2cc(C(F)(F)F)n3nc(C(=O)Nc4cc(C)on4)cc3n2)cc1OC	none
O=C(N/N=C/c1sc(N2CCCCC2)nc1-c1cccs1)C1CC1	L major viab 69 (no result: HCT116 PTEN-null, HCT116 bCat-KO)
Cc1cc([N+](=O)[O-])nn1CCCC(=O)Nc1sc2c(c1C(N)=O)CCC(C)C2 (configuration not stated)	L major viab 69
CCOC(=O)CC1C(=O)NCCN1C(=S)Nc1ccccc1 (configuration not stated)	L major viab 57
CCCCCCOc1ccc(NC(=O)CC2C(=O)N(CC)C(=S)N2Cc2ccco2)cc1 (configuration not stated)	L major viab 66
CCCC(=O)Nc1ccc(Cl)c(NC(=S)NC(=O)c2ccco2)c1	none (no result: Insulin prom inh)
O=C(O)CCC(=O)Nc1ccccc1C(=O)NCc1ccco1	none (no result: Insulin prom up)
Cc1ccc(-n2cc(CN(C)Cc3ncc[nH]3)c(-c3cccc(C)c3)n2)cc1	L major viab 83 (no result: Insulin prom up, HCT116 PTEN-null, HCT116 bCat-KO)
COc1ccc(-c2cc(C(F)(F)F)n3ncc(C(=O)N4CCCCC4c4cccnc4)c3n2)cc1 (configuration not stated)	L major viab 98 (no result: HCT116 PTEN-null, HCT116 bCat-KO)
S=C(NCc1cccnc1)Nc1cccc2ccccc12	L major viab 92
CC(C)CNS(=O)(=O)c1ccc2c(c1)OCCO2	none (no result: Insulin prom up)
CCOC(=O)c1c(-c2ccc(C)o2)csc1NC(=S)NC(=O)c1cccs1	L major viab 75
CCCCc1ccc(NC(=O)COc2ccc(C(=O)Nc3ccccc3OC)cc2)cc1	L major viab 72.4
Cc1ccccc1OCc1nc2ccccc2c(=O)n1/N=C/c1c[nH]c2ccccc12	none
